Several values for one entry are separate records, joined by “and”; a condition that tells them apart may be missing. Equal values may be shown once. A structure can be active in one record and inactive in another. Activity calls are given as the source filed them. The calls were made as follows: active = hit-call score of the fitted dose curve at least 0.9, where 1 is the maximum; inactive = score below 0.9.

Read-out in experiment [1]: Macrophage colony-stimulating factor (MCSF), CSF1 (gene 1435)
The experiment is described as follows: BSK_hDFCGF_MCSF: BioMAP Diversity Plus: hDFCGF Assay for Macrophage colony-stimulating factor (MCSF) Biomarker Activity (AID 2283060). To be noted: primary human foreskin fibroblasts; actives raise or lower the signal. The method, boiled down: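 Human foreskin primary fibroblasts were treated with test chemical for 24 h, and M-CSF was then measured by ELISA. Data were fitted bidirectionally against DMSO as the negative control and activity baseline.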

Experiment [2] is described as follows: BSK_hDFCGF_SRB: Viability Assessment in the BioMAP Diversity Plus: hDFCGF Assay (AID 2283061).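 Also: cells exposed to compound for 24 h before the read.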 To be noted: primary human foreskin fibroblasts. The gist of the method: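 Human foreskin primary fibroblasts were treated with compound and assessed 24 h after dosing. Total protein was measured by sulforhodamine B staining (0.1% SRB after 10% TCA fixation, 560 nm read) as a cytotoxicity marker, with bidirectional fitting against DMSO baseline.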

Read-out in experiment [3]: TIMP metallopeptidase inhibitor 1 (TIMP1), TIMP1 (gene 7076)
The experiment is described as follows: BSK_hDFCGF_TIMP1: BioMAP Diversity Plus: hDFCGF Assay for TIMP metallopeptidase inhibitor 1 (TIMP1) Biomarker Activity (AID 2283062). The settings on record: primary human foreskin fibroblasts; actives raise or lower the signal. The gist of the method:
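Primary human foreskin fibroblasts in the hDFCGF system were dosed with compound for 24 h, then TIMP-1 was measured by ELISA. Activity was fitted bidirectionally relative to DMSO control; parallel SRB staining assessed cytotoxicity.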

Read-out in experiment [4]: Monokine induced gamma interferon (MIG), CXCL9 (gene 4283)
The experiment is described as follows: BSK_hDFCGF_MIG: BioMAP Diversity Plus: hDFCGF Assay for Monokine induced gamma interferon (MIG) Biomarker Activity (AID 2283063). To be noted: primary human foreskin fibroblasts; actives raise or lower the signal. The gist of the method:
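ELISA read-out of MIG from primary human dermal fibroblasts 24 h post-dosing. Gain or loss of signal fitted bidirectionally, DMSO as baseline.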

Read-out in experiment [5]: Matrix Metallopeptidase 1 (MMP1), MMP1 (gene 4312)
The experiment is described as follows: BSK_hDFCGF_MMP1: BioMAP Diversity Plus: hDFCGF Assay for Matrix Metallopeptidase 1 (MMP1) Biomarker Activity (AID 2283064). The settings on record: primary human foreskin fibroblasts; actives raise or lower the signal. The method, boiled down: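 hDFCGF primary fibroblasts (human foreskin); chemical added; 24 h; MMP1 by ELISA; bidirectional fit vs DMSO.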

Read-out in experiment [6]: Vascular cell adhesion molecule 1 (VCAM1), VCAM1 (gene 7412)
The experiment is described as follows: BSK_hDFCGF_VCAM1: BioMAP Diversity Plus: hDFCGF Assay for Vascular cell adhesion molecule 1 (VCAM1) Biomarker Activity (AID 2283065).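 As to AC50: VCAM-1 protein level quantified by ELISA after 24 h chemical exposure.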 The settings on record: primary human foreskin fibroblasts; actives raise or lower the signal. The gist of the method:
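Primary human foreskin fibroblasts (hDFCGF system) were dosed with chemical and VCAM-1 was measured by ELISA 24 h later. Bidirectional curve fitting used DMSO as negative control and activity baseline.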

Read-out in experiment [7]: Plasminogen activator inhibitor-1 (PAI1), SERPINE1 (gene 5054)
The experiment is described as follows: BSK_hDFCGF_PAI1: BioMAP Diversity Plus: hDFCGF Assay for Plasminogen activator inhibitor-1 (PAI1) Biomarker Activity (AID 2283066). The settings on record: primary human foreskin fibroblasts; actives raise or lower the signal. The method, boiled down:
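Primary dermal fibroblasts (human foreskin), hDFCGF system; compound 24 h; PAI-1 by ELISA; bidirectional fit vs DMSO control.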

Read-out in experiment [8]: Intercellular Adhesion Molecule 1 (ICAM1), ICAM1 (gene 3383)
The experiment is described as follows: BSK_KF3CT_ICAM1: BioMAP Diversity Plus: KF3CT Assay for Intercellular Adhesion Molecule 1 (ICAM1) Biomarker Activity (AID 2283067). To be noted: primary human keratinocytes with fibroblasts; actives raise or lower the signal. The method, boiled down: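 Human keratinocyte plus foreskin fibroblast primary co-culture was exposed to chemical for 24 h. ICAM-1 was then quantified by ELISA, and the data were fit bidirectionally against DMSO as the negative control and baseline.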

Read-out in experiment [9]: Interferon-gamma inducible Protein 10 (IP10), CXCL10 (gene 3627)
The experiment is described as follows: BSK_KF3CT_IP10: BioMAP Diversity Plus: KF3CT Assay for Interferon-gamma inducible Protein 10 (IP10) Biomarker Activity (AID 2283068). The settings on record: primary human keratinocytes with fibroblasts; actives raise or lower the signal. The method, boiled down:
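In a primary skin co-culture of keratinocytes and fibroblasts, IP-10 is quantified by ELISA at 24 h after dosing. SRB staining of parallel wells monitors overt toxicity. Curves are fitted both directions against DMSO.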

A short description of experiment [10]: BSK_KF3CT_SRB: Viability Assessment in the BioMAP Diversity Plus: KF3CT Assay (AID 2283069).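 Also: fitted for both signal gain and loss against DMSO baseline.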 The settings on record: primary human keratinocytes with fibroblasts. The method, boiled down: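 Keratinocytes co-cultured with foreskin fibroblasts (human primary); chemical added, 24 h; fix 10% TCA, stain 0.1% SRB, A560. Bidirectional fit vs DMSO.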
Read-out in experiment [11]: Interleukin-1 alpha (IL1a), IL1A (gene 3552)
The experiment is described as follows: BSK_KF3CT_IL1a: BioMAP Diversity Plus: KF3CT Assay for Interleukin-1 alpha (IL1a) Biomarker Activity (AID 2283070). The settings on record: primary human keratinocytes with fibroblasts; actives raise or lower the signal. The method, boiled down: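 Chemicals were dosed onto co-cultured human keratinocytes and foreskin fibroblasts, IL-1a was quantified by ELISA at 24 h, and activity was fitted in both directions relative to DMSO controls.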

Read-out in experiment [12]: TIMP metallopeptidase inhibitor 2 (TIMP2), TIMP2 (gene 7077)
The experiment is described as follows: BSK_KF3CT_TIMP2: BioMAP Diversity Plus: KF3CT Assay for TIMP metallopeptidase inhibitor 2 (TIMP2) Biomarker Activity (AID 2283071). The settings on record: primary human keratinocytes with fibroblasts; actives raise or lower the signal. The gist of the method: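 Cells: human keratinocytes co-cultured with foreskin fibroblasts. Treat with chemical, 24 h. Measure TIMP-2 by ELISA; fit curves bidirectionally vs DMSO baseline.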

Read-out in experiment [13]: C-C motif chemokine 2 (Homo sapiens) (UniProt P13500)
The experiment is described as follows: BSK_KF3CT_MCP1: BioMAP Diversity Plus: KF3CT Assay for Monocyte Chemoattractant Protein 1 (MCP1/CCL2) Biomarker Activity (AID 2283073). To be noted: primary human keratinocytes with fibroblasts; actives raise or lower the signal. The method, boiled down: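 Human keratinocyte plus foreskin fibroblast primary co-culture exposed to chemical for 24 h. MCP-1 levels measured by ELISA. Bidirectional curve fitting relative to DMSO negative control as baseline.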

Read-out in experiment [14]: Matrix Metallopeptidase 9 (MMP9), MMP9 (gene 4318)
The experiment is described as follows: BSK_KF3CT_MMP9: BioMAP Diversity Plus: KF3CT Assay for Matrix Metallopeptidase 9 (MMP9) Biomarker Activity (AID 2283074). The settings on record: primary human keratinocytes with fibroblasts; actives raise or lower the signal. The gist of the method: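 Human keratinocyte/foreskin fibroblast co-culture; compound added; 24 h; MMP-9 by ELISA; bidirectional fit vs DMSO baseline.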

Read-out in experiment [15]: urokinase plasminogen activator (uPA), PLAU (gene 5328)
The experiment is described as follows: BSK_KF3CT_uPA: BioMAP Diversity Plus: KF3CT Assay for urokinase plasminogen activator (uPA) Biomarker Activity (AID 2283075). The settings on record: primary human keratinocytes with fibroblasts; actives raise or lower the signal. The gist of the method:
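ELISA readout of uPA, analyzed for signal gain or loss relative to DMSO, from a human primary keratinocyte–foreskin fibroblast co-culture measured 24 h after chemical treatment.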

Read-out in experiment [16]: CD40, CD40 (gene 958)
The experiment is described as follows: BSK_LPS_CD40: BioMAP Diversity Plus: LPS Assay for CD40 Biomarker Activity (AID 2283076). To be noted: primary human HUVEC with PBMC; actives raise or lower the signal. The method, boiled down: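 Primary human umbilical vein endothelial cells co-cultured with peripheral blood mononuclear cells, LPS-stimulated, were dosed with chemical and read 24 h later. CD40 levels were measured by ELISA and fitted bidirectionally against DMSO as negative control and baseline.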

Read-out in experiment [17]: E-selectin (Homo sapiens) (UniProt P16581)
The experiment is described as follows: BSK_LPS_Eselectin: BioMAP Diversity Plus: LPS Assay for Eselectin Biomarker Activity (AID 2283077). To be noted: primary human HUVEC with PBMC; actives raise or lower the signal. The method, boiled down:
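Human umbilical vein endothelial cells co-cultured with peripheral blood mononuclear cells under LPS stimulation; E-selectin measured by ELISA 24 h after chemical dosing. Activity fitted bidirectionally against DMSO as negative control and baseline.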

Read-out in experiment [18]: Interleukin-8 (IL8), CXCL8 (gene 3576)
The experiment is described as follows: BSK_LPS_IL8: BioMAP Diversity Plus: LPS Assay for Interleukin-8 (IL8) Biomarker Activity (AID 2283078). The settings on record: primary human HUVEC with PBMC; actives raise or lower the signal. The gist of the method:
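Human umbilical vein endothelial cells co-cultured with PBMC were stimulated with LPS; IL-8 levels were measured by ELISA 24 h after chemical dosing. Activity was fitted bidirectionally against DMSO as negative control and baseline.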

The nature of experiment [19]: BSK_LPS_SRB: Viability Assessment in the BioMAP Diversity Plus: LPS Assay (AID 2283079).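 Also: total protein by sulforhodamine B absorbance as a cytotoxicity measure; measured one day after compound addition; fitted in both directions against DMSO so loss or gain of signal counts.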 To be noted: primary human HUVEC with PBMC. The gist of the method: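 Human umbilical vein endothelial cells co-cultured with PBMC (LPS system) were dosed for 24 h. Total protein was stained with 0.1% sulforhodamine B after 10% TCA fixation, read at 560 nm, and fitted bidirectionally against DMSO baseline.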

Sequence of E-selectin (Homo sapiens) (P16581 whole entry, looked up): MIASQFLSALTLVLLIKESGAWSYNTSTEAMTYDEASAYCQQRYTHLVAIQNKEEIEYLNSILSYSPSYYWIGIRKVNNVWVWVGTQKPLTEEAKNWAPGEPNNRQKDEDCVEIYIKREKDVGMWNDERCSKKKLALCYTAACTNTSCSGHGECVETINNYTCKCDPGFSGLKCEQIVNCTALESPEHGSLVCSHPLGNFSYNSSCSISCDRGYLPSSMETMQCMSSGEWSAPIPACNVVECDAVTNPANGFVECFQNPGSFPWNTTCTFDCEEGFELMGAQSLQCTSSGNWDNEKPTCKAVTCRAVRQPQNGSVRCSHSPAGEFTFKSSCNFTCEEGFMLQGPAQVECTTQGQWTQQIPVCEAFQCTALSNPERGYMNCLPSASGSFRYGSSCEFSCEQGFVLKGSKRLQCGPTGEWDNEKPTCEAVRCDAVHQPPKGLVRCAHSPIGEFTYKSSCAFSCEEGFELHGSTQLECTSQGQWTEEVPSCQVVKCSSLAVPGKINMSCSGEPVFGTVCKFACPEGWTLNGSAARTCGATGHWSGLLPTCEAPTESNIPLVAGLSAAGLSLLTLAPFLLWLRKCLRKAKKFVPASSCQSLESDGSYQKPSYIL

Regarding `CCc1c(Br)c(Br)c(Br)c(Br)c1Br`, the outcome in [1], in experiment [2], in experiment [3], in experiment [4], in [5] and in [6] was inactive. The outcome in [7], in experiment [8], in experiment [9], in experiment [10], in experiment [11] and in experiment [12] was inactive. In addition, the result in experiment [13], in [14], in [15], in experiment [16], in experiment [17] and in [18] was inactive. The result in experiment [19] was inactive.

As for `O=C(O)C(F)(F)C(F)(F)C(F)(F)C(F)(F)C(F)(F)C(F)(F)C(F)(F)C(F)(F)Cl`, the AC50 (commonly the midpoint of the concentration-response curve, whichever way the signal moves) was 30 µM (active) and 46.9 µM (active) in experiment [1]; 47.7 µM (active) and 49.2 µM (active) in experiment [2]; 30 µM (active) in [3]; 21.4 µM (active) and 34.1 µM (active) in experiment [4]; 1.31 µM (active) and 12.3 µM (active) in experiment [5]; 46.8 µM (active) and 30 µM (active) in experiment [6]. The concentration at half-maximal activity (AC50) in experiment [7] is 47.7 µM (active) and 46.5 µM (active); in experiment [8] it was 32 µM (active) and 25.1 µM (active); in [9] it was 45 µM (active) and 45.9 µM (active); in experiment [10], 41.7 µM (active) and 49.7 µM (active); in [11] it was 30 µM (active) and 20.5 µM (active); in experiment [12], 53.9 µM (active) and 52.6 µM (active). Further, the AC50 in experiment [13] was 49.4 µM (active) and 55.1 µM (active); in experiment [15], 47.8 µM (active) and 47.2 µM (active); in experiment [17], 30 µM (active); in experiment [18] it was 5.95 µM (active) and 40.1 µM (active); in [19], 48.4 µM (active) and 47.2 µM (active). Also, the outcome in experiment [3], in experiment [16] and in experiment [17] was inactive.

For the origin of these results see PubChem BioAssay (EPA / NIEHS).
